Compound activity deposited in PubChem by National Center for Advancing Translational Sciences (NCATS).
JMJD2E inh: inhibitors of human JMJD2E histone demethylase; 230,000 compounds, 1.6% hits; JMJD2E catalytic domain, FDH-coupled NADH fluorescence (FDH is formaldehyde dehydrogenase); Potency, µM (series often up to 57.1 µM), most hits filed as inhibitors; AID 2147; active means well fitted inhibition curve with a large enough effect, not every such curve was filed as active; inconclusive means small, poorly fitted or top-dose-only effect, or another doubt; inactive means no such curve, though single readings can be large or run the other way; further: nearly all actives have a fitted effect of over 50% in size
Tau FP inhib: inhibitors of human tau fibril formation; P10636; K18 P301L tau heparin fibrillization, Alexa594 FP, 6 h; Potency, µM (doses to about 57.7 µM), actives largely listed as inhibitors; 280,000 compounds, 0.39% hits; further: nearly all actives have a fitted effect of over 55% in size
Target sequence (P10636 561-689 P618L limits assumed): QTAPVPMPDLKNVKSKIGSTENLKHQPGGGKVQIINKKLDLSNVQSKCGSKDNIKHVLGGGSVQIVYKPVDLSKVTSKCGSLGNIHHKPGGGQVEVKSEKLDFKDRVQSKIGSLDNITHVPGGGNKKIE
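Steps: dispense K18 P301L tau (15 uM plus 0.24 uM Alexa 594 tracer, final) in pH 7 sodium acetate; add compound; add heparin (20 uM final); incubate 6 hr, 37 C; add ThT (30 uM final); after 1 hr ambient, read FP.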
Lamin A splicing: LMNA splicing modulation; HeLa LMNA splicing GFP/RFP minigene ratio, 48 h; Potency, µM (highest dose often 46.1 µM), actives largely listed as inhibitors; 200,000 compounds, 0.01% hits; AID 1487; active means well fitted inhibition curve with a large enough effect in the signal ratio, with a control signal flat, not every such curve was filed as active; inconclusive means small, poorly fitted or top-dose-only effect, or effect the other way, or a change in a side signal; the % refers to the signal ratio
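Read-out is the ratio of GFP to DsRed2 object intensity, acquired by 488 nm laser-scanning cytometry on HeLa lamin A-EGFP minigene reporter cells. Compound incubation 48 hrs at 37 °C in Opti-MEM with 2% FBS; DMSO 0.5% final.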
Tau fluor cs: counter-screen for tau fibril formation inhibitors. AID 1463. 280,000 compounds, 0.93% hits. Potency, µM (titrated, usually from 57.7 µM). tau K18 P301L Alexa594 fluorescence, heparin fibrillization; further: nearly all actives have a fitted effect of over 55% in size
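Human tau K18 P301L (15 uM unlabeled, 0.24 uM Alexa 594-labeled) in 100 mM sodium acetate pH 7 with 20 uM heparin, 6 hr at 37 C. ThT 30 uM added, 1 hr ambient; Alexa 594 FP and total fluorescence read at 555/632 nm.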
CBFb RUNX1 block: blocks binding between human CBF-beta and RUNX1; AlphaScreen CBFb-His/RUNX1-biotin binding, biochemical; Q01196+Q13951; Potency, µM (titrated, usually from 59.8 µM), hits mostly inhibitors; AID 1477; 230,000 tested, under 10 active
Target sequence (Q01196 whole entry, looked up): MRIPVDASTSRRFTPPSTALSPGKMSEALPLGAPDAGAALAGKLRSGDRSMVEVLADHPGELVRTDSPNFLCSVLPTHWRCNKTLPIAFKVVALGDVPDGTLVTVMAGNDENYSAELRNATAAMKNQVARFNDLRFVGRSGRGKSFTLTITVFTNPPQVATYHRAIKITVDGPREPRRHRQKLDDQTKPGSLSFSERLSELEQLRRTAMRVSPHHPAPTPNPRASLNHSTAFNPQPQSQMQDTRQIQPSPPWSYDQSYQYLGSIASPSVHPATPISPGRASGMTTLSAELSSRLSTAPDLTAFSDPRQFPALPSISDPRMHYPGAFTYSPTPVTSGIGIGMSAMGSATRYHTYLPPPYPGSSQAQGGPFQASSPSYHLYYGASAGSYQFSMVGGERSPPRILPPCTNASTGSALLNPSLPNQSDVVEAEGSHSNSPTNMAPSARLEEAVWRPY
Target sequence (Q13951 whole entry, looked up): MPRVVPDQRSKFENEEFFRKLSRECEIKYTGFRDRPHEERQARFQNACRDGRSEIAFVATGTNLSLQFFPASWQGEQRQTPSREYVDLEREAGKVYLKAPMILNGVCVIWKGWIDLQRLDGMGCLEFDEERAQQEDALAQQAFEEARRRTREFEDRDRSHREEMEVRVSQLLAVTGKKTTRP
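AlphaScreen binding: CBFb-His and RUNX1-biotin (30 nM each) preincubated 20 min, compound added for 15 min, then nickel and streptavidin beads for 90 min, all at room temperature. Disruption of the interaction by any mechanism counts as activity.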
Tau ThT inhib: inhibitors of human tau fibril formation, thioflavin T binding | Potency, µM (series often up to 57.4 µM), hits mostly inhibitors | AID 1460 | recombinant tau K18 P301L (four-repeat tau fragment), heparin-induced fibrillization, ThT fluorescence | P10636 | 270,000 compounds, 2.1% hits; further: nearly all actives have a fitted effect of over 55% in size
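Heparin-induced fibrillization of the P301L-mutant K18 repeat-domain fragment of human tau was followed by ThT binding in quantitative high-throughput format.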
Large screens that a line does not name were inactive; [ ] = remark or other dose. This is a sample that favours compounds with a hit; in the whole collection about 3.2% have one here. Unless noted, the call rests on the fitted dose curve; in most records, active means well fitted curve in the direction sought with a large enough effect; inconclusive means small, poorly fitted or top-dose-only effect, or another doubt; inactive means no such curve, though single readings can be large; an effect the other way counts as inactive or inconclusive.

COc1cccc(NC(=O)CSc2nc3ccc(NC(=O)c4ccco4)cc3s2)c1	Tau FP inhib inconclusive, Lamin A splicing inconclusive, Tau fluor cs 15.8µM[quencher] (no result: JMJD2E inh, CBFb RUNX1 block)
Cc1ccccc1OCCSc1nc2ccc(NC(=O)c3cccs3)cc2s1	Tau FP inhib 10µM, Tau fluor cs inconclusive (no result: JMJD2E inh, CBFb RUNX1 block)
CC(=O)N1CCc2c(sc3c2c(=O)n(-c2cc(Cl)ccc2C)c(=O)n3C)C1	none (no result: JMJD2E inh, Lamin A splicing, CBFb RUNX1 block)
CCN1C(=O)c2ccccc2S(=O)c2ccc(C(=O)NCc3ccc(Cl)cc3)cc21 (centres undefined)	none (no result: JMJD2E inh, Lamin A splicing, CBFb RUNX1 block)
COc1ccc(/C=N/NC(=O)c2ccc(O)cc2)cc1CN1CCCc2ccccc21	Tau FP inhib inconclusive, Lamin A splicing inconclusive, Tau fluor cs 14.1µM[quencher], CBFb RUNX1 block inconclusive, Tau ThT inhib inconclusive
COC(=O)CSCc1nc2ccccc2[nH]c1=O	JMJD2E inh inconclusive, Tau FP inhib inconclusive, Tau ThT inhib 31.6µM
CCCC(=O)Nc1ccc2nc(SCC(=O)Nc3ccc(N4CCOCC4)c(Cl)c3)sc2c1	Lamin A splicing inconclusive, Tau fluor cs 14.1µM[quencher], Tau ThT inhib inconclusive
CN(C)c1ccc(-c2nc(Nc3ccncc3)c3ccccc3n2)cc1	JMJD2E inh inconclusive, Tau FP inhib inconclusive, Lamin A splicing inconclusive, Tau fluor cs 7.08µM[quencher], Tau ThT inhib 7.08µM (no result: CBFb RUNX1 block)
Cc1cccc(Nc2nc(-c3ccccc3)nc3ccccc23)c1	Tau FP inhib 8.91µM, Tau fluor cs 6.31µM[quencher] (no result: JMJD2E inh, Lamin A splicing, CBFb RUNX1 block)
Cc1ccccc1OCc1ccc(-c2nc(C#N)c(NCc3cccnc3)o2)o1	Tau FP inhib inconclusive, Lamin A splicing inconclusive, Tau fluor cs 17.8µM[quencher], Tau ThT inhib inconclusive (no result: JMJD2E inh, CBFb RUNX1 block)
COc1ccc(/C=N\NC(=O)c2cc(O)c(O)c(O)c2)cc1CN1CCN(c2ccc(F)cc2)CC1	JMJD2E inh 3.98µM, Tau fluor cs inconclusive, Tau ThT inhib inconclusive
CN(C)c1ccc(NC(=O)c2cccc(C(=O)Nc3ccc(N(C)C)cc3)n2)cc1	Lamin A splicing inconclusive, Tau fluor cs inconclusive, CBFb RUNX1 block inconclusive, Tau ThT inhib 15.8µM
CN(C)c1ccc(-c2nc(N3CCNCC3)c3ccccc3n2)cc1	JMJD2E inh inconclusive, Lamin A splicing inconclusive, Tau fluor cs inconclusive, Tau ThT inhib 14.1µM (no result: CBFb RUNX1 block)
COc1ccc(/C=N/NC(=O)c2ccc(F)cc2)cc1CN1CCc2cc(OC)c(OC)cc2C1C (centres undefined)	JMJD2E inh inconclusive, Tau fluor cs inconclusive, CBFb RUNX1 block inconclusive, Tau ThT inhib inconclusive
COc1ccc(NC(=O)Nc2ccc(N(C)C)cc2)cc1	Tau fluor cs inconclusive, Tau ThT inhib 12.6µM
CCc1ccc(C2C(C(=O)Nc3ccccc3OC)=C(C)Nc3c(C(=O)Nc4ccc(C)cc4)cnn32)cc1 (centres undefined)	Tau FP inhib inconclusive (no result: JMJD2E inh, CBFb RUNX1 block)
COc1ccc(OCC(=O)N/N=C/c2ccc(N(C)C)cc2)cc1	JMJD2E inh inconclusive, Tau FP inhib inconclusive, Tau fluor cs inconclusive, Tau ThT inhib 2.51µM (no result: Lamin A splicing)
Cc1ccc(Nc2nc(-c3ccncc3)nc3ccccc23)cc1	JMJD2E inh inconclusive
COc1ccc(/C=N/NC(=O)CNC(=O)COc2ccccc2)cc1	none
Cc1ccc(NC(=O)CSc2nc3ccc(Br)cc3[nH]2)c(C)c1	Tau FP inhib 22.4µM, Tau fluor cs inconclusive (no result: JMJD2E inh, Lamin A splicing, CBFb RUNX1 block)
Cc1ccc2nc(-c3cccc(NC(=O)c4cccc5ccccc45)c3)oc2c1	Tau FP inhib inconclusive (no result: JMJD2E inh, Lamin A splicing, CBFb RUNX1 block)
COc1ccc(C(=O)Nc2nc3ccc(S(=O)(=O)N4CCCC4)cc3s2)cc1	none (no result: JMJD2E inh, CBFb RUNX1 block)
Cc1ccccc1C(=O)Nc1ccc2nc(SCCOc3ccccc3)sc2c1	Tau FP inhib inconclusive (no result: JMJD2E inh, CBFb RUNX1 block)
O=C(Nc1ccc(Cl)cc1)c1ccc2nsnc2c1	JMJD2E inh inconclusive, Tau ThT inhib inconclusive (no result: Lamin A splicing)
O=c1[nH]c(-[n+]2ccccc2)c(/C=N/NC([S-])=Nc2ccccc2)s1	Tau FP inhib inconclusive, Tau ThT inhib 28.2µM (no result: Lamin A splicing)
Cc1ccccc1OCCSc1nc2ccc(NC(=O)c3ccccc3)cc2s1	Tau FP inhib 11.2µM, Tau fluor cs inconclusive (no result: JMJD2E inh, CBFb RUNX1 block)
C=CCNc1nc(-c2sc(NC(C)=O)nc2C)cs1	JMJD2E inh inconclusive, Tau ThT inhib inconclusive
O=C(CSc1nc2ccc(Nc3nc(N4CCCC4)nc(N4CCCC4)n3)cc2s1)NCc1ccco1	JMJD2E inh 20µM (no result: Lamin A splicing, Tau ThT inhib)
COc1ccc(NC(=O)Nc2ccc(OC)cc2)cc1	none
COc1ccc(Nc2nc(-c3ccccc3)nc3ccccc23)cc1S(=O)(=O)N1CCOCC1	JMJD2E inh inconclusive, Tau FP inhib 25.1µM, Tau fluor cs 12.6µM[quencher] (no result: Lamin A splicing, Tau ThT inhib)
Oc1cccc(Nc2nc(-c3ccccc3)nc3ccccc23)c1	Tau FP inhib 14.1µM, Tau fluor cs 7.08µM[quencher] (no result: JMJD2E inh, Lamin A splicing, CBFb RUNX1 block)
COc1ccc(Br)cc1CNC(=O)CSc1n[nH]c(-c2ccccc2)n1	none (no result: JMJD2E inh, CBFb RUNX1 block)
OC1OC[C@H](O)[C@H](O)[C@H]1O (some centres undefined)	none (no result: JMJD2E inh, Tau FP inhib, Lamin A splicing, Tau fluor cs, Tau ThT inhib)
CCC1CN(C(=O)Nc2cccc3c2CCCC3)c2cc(Cl)ccc2O1 (centres undefined)	Lamin A splicing inconclusive (no result: JMJD2E inh, CBFb RUNX1 block)
Cc1cccc(NC(=O)CSc2nc3ccc(NC(=O)c4ccco4)cc3s2)c1	Tau FP inhib inconclusive, Lamin A splicing inconclusive, Tau fluor cs inconclusive (no result: JMJD2E inh, CBFb RUNX1 block)
CCOc1c(OC(C)=O)ccc(/C=C/c2ccc3cccc(OC)c3n2)c1[N+](=O)[O-]	Tau FP inhib inconclusive, Lamin A splicing inconclusive, Tau fluor cs inconclusive, CBFb RUNX1 block inconclusive, Tau ThT inhib 5.62µM
